VP16 counter: counter-screen for ROR gamma inhibitors: Gal4-VP16 reporter | Drosophila S2 Gal4-VP16 UAS-luciferase, luminescence, 20 h | Potency, µM (top dose mostly 53.6 µM), without a hit: at the top dose activity, negative = inhibition, actives largely listed as inhibitors | hit rate 3.5% among 310,000 | AID 2546;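 note: Gal4-VP16 expression switched on by copper sulfate through the metallothionein promoter; nearly all actives have a fitted effect of over 50% in size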
RORg inh: blocks mouse ROR gamma transcriptional activity; hit rate 5.4% among 310,000; Drosophila S2 Gal4-RORgamma UAS-luciferase reporter, 20 h; Potency, µM (doses to about 53.6 µM), inactives show at the highest dose activity change, negative = inhibition, actives largely listed as inhibitors; P51450; AID 2551; note: nearly all actives have a fitted effect of over 60% in size
Target sequence (P51450 whole entry, looked up, the tested form may be a part): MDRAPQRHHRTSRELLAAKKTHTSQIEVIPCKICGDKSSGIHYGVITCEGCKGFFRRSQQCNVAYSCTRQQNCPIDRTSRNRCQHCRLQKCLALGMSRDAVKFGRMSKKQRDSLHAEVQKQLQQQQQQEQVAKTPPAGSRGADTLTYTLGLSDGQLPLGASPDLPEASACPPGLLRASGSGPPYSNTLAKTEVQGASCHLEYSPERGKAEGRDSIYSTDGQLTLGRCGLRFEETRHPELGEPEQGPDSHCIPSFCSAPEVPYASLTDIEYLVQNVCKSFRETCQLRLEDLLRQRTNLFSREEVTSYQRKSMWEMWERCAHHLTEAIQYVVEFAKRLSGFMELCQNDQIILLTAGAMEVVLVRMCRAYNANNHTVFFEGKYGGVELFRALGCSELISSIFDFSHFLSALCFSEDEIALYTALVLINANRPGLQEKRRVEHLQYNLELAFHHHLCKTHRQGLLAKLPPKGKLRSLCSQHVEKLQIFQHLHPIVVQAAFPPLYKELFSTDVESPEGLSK
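Compounds are pin-transferred onto Drosophila Schneider cells expressing a copper-inducible Gal4–ROR gamma transactivation domain fusion. After 1 hr, copper sulfate is added to 700 uM final; luciferase is read 20 hr later.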
KinaseGlo FLuc: Kinase-Glo luciferase inhibition (counter-screen); hit rate 0.28% among 200,000; Potency, µM (titrated, usually from 38.3 µM), for inactives: at the highest dose activity change, negative = inhibition, hits mostly inhibitors; Q27757; AID 1379; Kinase-Glo luciferase, ATP luminescence, 8 min; note: nearly all actives have a fitted effect of over 60% in size
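Compound is pinned into ATP-containing buffer (10 uM ATP, imidazole pH 7.2, 7 mM MgCl2). Kinase-Glo luciferase reagent is then added. Light output is recorded following an 8-min room-temperature incubation.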
Active calls of the source: *; ? = inconclusive; · = no result given; [ ] = another dose, or the depositor's remark. Sampled rows, rich in hits. Any-hit rate of the full collection: about 6.4%. Calls come from the whole dose curve; as a rule, active = well fitted curve in the direction sought with a large enough effect; inconclusive = small, poorly fitted or top-dose-only effect, or another doubt; inactive = no such curve, though single readings can be large; an effect the other way counts as inactive or inconclusive. % is set by controls: 0 for no effect and ±100 for the full control effect; potency is the fitted concentration of half-maximal effect.

SMILES | VP16 counter | RORg inh | KinaseGlo FLuc
CN1[C@@H]2CC[C@H]1CC(OC(=O)[C@@H](O)c1ccccc1)C2 (stereo not given in full) | 1% | -18%[10 µM] | -2%[7.66 µM]
Cc1cccc(C)c1OCc1cc(C(=O)N2CCN(c3ccc(F)cc3)CC2)no1 | -2% | -12% | ·
CCCN(CCC)C(=O)c1oc2ccccc2c1NC(=O)Cc1cccc(OC)c1 | 9% | -3% | ·
S=C1NCN(Cc2ccco2)CN1 | -9% | -12% | ·
Cc1cc(C)nc(Nc2n[nH]c(-c3ccccc3Cl)n2)n1 | 3% | ? | -7%
Nc1nc(Nc2ccccc2)nc2ccccc12 | ? | ? | 11µM*
N#CC1C(C#N)N2CCCN2C1c1ccc(Br)cc1 (stereo not given) | -1% | 3% | ·
C[C@H]1OC(=O)CC[C@@H]2[C@]1(C)CCC1[C@@]2(C)CC[C@@]2(C)C3CC(C)(C)CC[C@]3(CO)CC[C@]12C (stereo not given in full) | 6% | -17% | -2%
COc1ccccc1/C=C\C(=O)O | 4% | -2% | -1%
O=C(NCc1cccs1)c1cc(-c2ccccc2)nc2ccccc12 | 1% | 10% | 0%
Cc1cccc(N2CC(C(=O)Nc3nnc(SCC(=O)NCC4CCCO4)s3)CC2=O)c1 (stereo not given) | -10% | -11% | ·
CCOc1cccc(/C=N/NC(=S)Nc2ccccc2[N+](=O)[O-])c1O | 11µM* | 5µM* | -1%
CC(C)(C)c1ccc(COc2ccsc2C(=O)O)cc1 | 23% | ? | 0%
Oc1ccccc1C(Sc1nc2ccccc2s1)Sc1nc2ccccc2s1 | · | · | -4%[7.66 µM]
O=C(NCCN1CCOCC1)c1cc([N+](=O)[O-])cc([N+](=O)[O-])c1 | -10% | -31% | ·
CN(CCOC(=O)c1ccc2c(c1)OCO2)C(C)(C)C | -1% | 14% | 0%
COCCn1c(=O)c(-c2ccc(F)cc2)nc2cnc(N(C)C)nc21 | -25% | -13% | ·
COCCCNC(=O)CN(c1cc(Cl)ccc1OC)S(C)(=O)=O | -1% | 11% | -1%
C/C(CC(=O)Nc1ccc2c(c1)OCCO2)=N\NC(=O)COc1ccc(Cl)c(C)c1 | -9% | -6% | ·
CCN(CC)C(=S)SCC(=O)Nc1nc(=O)c2ccccc2s1 | 11µM* | ? | 0%
O=C(CCS(=O)(=O)c1ccc(F)cc1)Nc1nc(-c2ccccn2)cs1 | -22% | 10µM* | ·
Cc1ccc(-c2ccc(/C=C(\C#N)C(N)=S)n2C)cc1 | ? | 2.2µM* | ·
COc1ccc(NC(=O)c2coc(C)c2)cc1 | 30% | 19% | ·
S=C(NCc1ccccc1)NCc1ccccc1Cl | 20µM* | 13µM* | ·
O=C(c1ccco1)N1CCC2(CC1)CN(c1ccccn1)C2 | -22% | -15% | -6%
SMILES | VP16 counter | RORg inh | KinaseGlo FLuc
O=C(Nc1ccc2c(c1)OCCO2)c1c(F)cccc1F | -15% | 8% | -5%
Cc1cccc(NC(=O)CN(C)S(=O)(=O)c2ccc3c(c2)n(C)c(=O)c(=O)n3C)c1C | 1% | -13% | ·
CC(C)CCN(CC(=O)NCc1ccc(F)cc1)S(=O)(=O)c1ccccc1F | -5% | 13% | ·
Cn1c(=O)n(C)c2cc(NC(=O)c3ccccc3[N+](=O)[O-])c(Br)cc21 | -2%[10 µM] | 40% | -2%
CCC(=O)OCCNc1cc(SCCC(=O)OC)c2nonc2c1[N+](=O)[O-] | ? | -11% | 0%
COc1ccccc1CNC(=O)CCc1ccccc1 | 28% | ? | ·
Cn1cc(CN2CCCC(C(=O)c3nccn3C)C2)c(-c2cccc(Cl)c2)n1 (stereo not given) | 0% | 6% | -1%
O=C(CN(Cc1ccc(F)cc1)C(=O)CCC(=O)Nc1nccs1)NCc1ccc(F)cc1 | -4% | -2% | ·
Nc1n[nH]c(-c2ccccc2[N+](=O)[O-])n1 | -3% | 11% | 2%
O[C@H](CNc1ccccn1)c1ccccc1 | · | · | -2%[7.66 µM]
CCc1nc(NC(C)C)c2oc3ccccc3c2n1 | -1% | 13µM* | 1%
O=C(CCC1CCCCC1)Nc1nccs1 | -2% | 18µM* | 0%
Cc1ccc(OCc2ccc(C(=O)O)o2)c([N+](=O)[O-])c1 | -15% | -10% | 1%
CC1=NNC(=O)/C1=C\c1cn(-c2ccccc2)nc1-c1cccs1 | 4.5µM* | ? | 2%
Cc1c(Cl)cccc1NC(=S)N1CCCN(Cc2ccccc2F)C1 | ? | 13µM* | 2%
CCn1c(=O)cc(OCC(=O)NCc2ccco2)c2ccccc21 | 1% | 4% | -6%
CC(C)(C)c1ccc(OCCCC(=O)N2CCOCC2)cc1 | 11µM* | ? | 2%
COC(=O)c1ccc(N)c(N=CC2=C(O)CC(C)(C)CC2=O)c1 | ? | 13µM* | 0%
O=C(c1ccsc1)N1CCCC(Nc2cccc(F)c2)C1 (stereo not given) | 27% | -5% | ·
CCn1c(-c2c(Cl)c(C)nn2C)n[nH]c1=S | -27% | ? | 3%
COc1ccc(N2CCN(CC(=O)c3ccc(Cl)cc3)CC2)cc1 | 12% | -1% | ·
COc1ccccc1CN1CCCC2(CCN(C(=O)c3cnccn3)CC2)C1 | -10% | 0% | -2%
O=C(Nc1ccc(N2CCOCC2)cc1)c1cn2ccccc2n1 | -8% | 1% | 4.5µM*
COc1ccc(C(=O)N/C(=C\c2cn(C)c3ccccc23)C(=O)NCCN2CCOCC2)cc1OC | -3% | 0% | ·
CC(C)(C)C(O)C(Cc1ccccc1Cl)n1cncn1 (stereo not given) | 0% | -3% | ·
SMILES | VP16 counter | RORg inh | KinaseGlo FLuc
CN1C[C@@H]2C[C@@H](c3cccn3-c3nccs3)N3CCC[C@@]23C1=O | 0% | ? | ·
Cc1ccc(C(=O)N(C)CC(=O)Nc2cccc(C)c2C)o1 | -6% | -3% | ·
CN(c1ccccc1)S(=O)(=O)c1ccc(NC(=S)NC(=O)C2CC2)cc1 | ? | 11µM* | -4%
CCCN1CCC2(CC1)C(C#N)=C(N)Oc1c2sc2nc(C)cc(C)c12 | -4% | -9% | 5%
CCOC(=O)N1CCN(S(=O)(=O)c2ccc(C)c(C)c2)CC1 | 1% | -16% | 1%
CC1(C)C(=O)NCCN1C(=O)CC1C(=O)NCCN1Cc1cccc(C(F)(F)F)c1 (stereo not given) | -1% | -32% | ·
COc1ccc(-c2c[n+](CC(=O)OC3CC(C)CCC3C(C)C)c3n2CCC3)cc1 (stereo not given) | 7.9µM* | ? | 1%
CCOc1ccc(S(=O)(=O)N(CC)CC(=O)NCc2ccncc2)cc1 | 11% | -25% | ·
O=C(NCCC1=CCCCC1)C1CCC(CNc2nc(=S)[nH]c3ccccc23)CC1 (stereo not given) | -5% | ? | 2%
CNc1c(NS(=O)(=O)c2cc(Cl)ccc2OC)c(=O)oc2ccccc12 | 5% | -12% | ·
CC(C)(C)c1ccc(OCc2ccc(C(=O)N/N=C/c3ccc(O)c(O)c3)cc2)cc1 | 16µM* | ? | 0%
COc1ccc(-n2c(=O)c3c4c(sc3n(CC(N)=O)c2=O)CCCCC4)cc1 | -1% | -7% | ·
Cc1ccc(Cl)cc1NC(=O)c1ccccc1OCC(=O)N1CCOCC1 | 2% | 19% | ·
CC(/C=C/c1ccccc1F)=N\NC(=O)c1ccc(Cl)cc1 | -11% | 12% | -2%
O=C1CC(SCc2nc3ccccc3[nH]2)C(=O)N1c1cccc(Cl)c1 (stereo not given) | 13µM* | 10µM* | 3%
COc1ccc(N(C(C)C(=O)N/N=C/c2ccc(OCC(C)C)cc2)S(C)(=O)=O)cc1 (stereo not given) | ? | 21% | -1%
CC(C)CC1=NN(C(=O)c2cccnc2)C(O)(C(F)(F)F)C1 (stereo not given) | 13µM* | 11µM* | 2%
Cc1ncc(CO)c(/C=N/NC(=O)c2ccc(Br)cc2)c1O | ? | 11µM* | -2%
CCN(C(=O)CSc1nnc(-c2ccc(Cl)cc2)n1C)C1CCS(=O)(=O)C1 (stereo not given) | -1% | 10% | -2%
COc1cccc(/C=N\NC(=O)c2ccc(C)nc2)c1 | 8% | ? | ·

Screens deposited in PubChem BioAssay by National Center for Advancing Translational Sciences (NCATS).
